Out of some 48,000 compounds screened, about 13,000 (27%) showed an effect of 50% or more. The list shows a part of the results.
The compounds below were run on Wolbachia pipientis (assay: Anti-Wolbachia Cell-Based Screen). Settings: 5 µM.
Format: functional
Design: scale not given: in the data most compounds retested in dose-response had high values

Compound | Percent Effect [%]
COC(=O)N1CCc2ccccc2C1C(=O)NCc1ccco1 (stereo unspecified) | 14.18
CNC(=O)[C@@H](c1ccccc1F)N1CCC[C@H]1C(=O)NC1CC1.Cl | 0.6767
Cc1nc(-c2ccsc2)ccc1C(=O)NCCC(=O)N1CCCC1 | 0.2112
CC(C)Oc1cc(N2CCC(N3CCC(O)CC3)CC2)nc(N)n1 | 11.59
CN(C)CCOCC1CN(Cc2ccsc2)Cc2ccnn2C1.O=C(O)C(F)(F)F.O=C(O)C(F)(F)F.O=C(O)C(F)(F)F (stereo unspecified) | -16.3
CCOCc1ccccc1NC(=O)NCC(C)(O)c1ccsc1 (stereo unspecified) | -1.013
Cn1ccnc1C(O)c1ccccc1N1CCN(Cc2ccsc2)CC1 (stereo unspecified) | 129.7
CCc1nc(C)c(CN2CCOC(CCCC(C)C)C2)[nH]1 (stereo unspecified) | -5.664
CCN(CC(=O)NC(C)C)S(=O)(=O)N1CCCC(C)C1 (stereo unspecified) | -4.686
COCCOCC(=O)NC(C#N)c1ccccc1C (stereo unspecified) | -6.044
COCCCn1ccc(NC(=O)NCCCNc2ccccc2)n1 | -2.159
CC(=O)NCC(=O)N1CCCC1c1ccc(CN2CCOCC2)cn1 (stereo unspecified) | 87.68
CC1(C)CN(C(=O)Nc2cc(C(F)(F)F)c[nH]c2=O)CCO1 | 99.91
CC(C)CN1CCCC(c2nc(O)c3cc(F)ccc3n2)C1 (stereo unspecified) | 102.2
O=C(O)C(F)(F)F.O=C(O)C(F)(F)F.O=C1CC(c2ccncc2)C2(CCN(CC3CC3)CC2)N1 (stereo unspecified) | 90.78
CC(=O)N1CC[C@H](c2nnc(Cc3c[nH]c4ccccc34)o2)C1 | -6.086
O=C(Nc1nc2c(s1)CCC2)NC1CCCC1 | 91.02
COCCN1CCC2(CC1)CC(N1CCOCC1)c1cc(C)ccc12.O=C(O)C(F)(F)F.O=C(O)C(F)(F)F (stereo unspecified) | -13.01
CS(=O)(=O)c1ccc(NC(=O)N2CCc3sccc3C2)cn1 | 17.51
CC(C)(C)n1cc(CNc2ccc(CNS(C)(=O)=O)cc2)cn1 | 115
CCN(CC)CC1CN(Cc2c(C)noc2C)Cc2nccn2C1 (stereo unspecified) | -2.257
Cc1ccccc1OCC(=O)NCC(c1ccc(N(C)C)cc1)N(C)C (stereo unspecified) | 129.5
NCC1(CN2CCOCC2)CCCCC1 | 7.377
Cc1ccc(-c2cccc(CC3(C(=O)O)CCOCC3)c2)c(C)c1 | 93.34
c1cc(CNCC2CNc3ccnn3C2)cc(OC2CCCC2)n1 (stereo unspecified) | 105.3
CC(C)(CNCc1ccc(OCc2cscn2)cc1)C(N)=O.Cl | 0.3922

Compound | Percent Effect [%]
O=S1(=O)CCN(c2nc(C3CC3)ns2)CC1 | -15.72
CCN1CCCC(C)(C(=O)NCCCc2nc(C)cs2)C1 (stereo unspecified) | -10.41
CS(=O)(=O)N1CCOCC12CCN(Cc1ccoc1)CC2 | 122
COCC1CN(C(=O)Nc2cc(Br)ccc2F)CCO1 (stereo unspecified) | -0.1525
CC(=O)c1ccc(CN2CC(Oc3ccccc3C)C2)cc1 | 1.561
COC(=O)C1CCN(C(=O)c2cccc(NS(C)(=O)=O)c2C)CC1 | 5.787
CN1CCN(C)C2(CCN(Cc3ccsc3)CC2)C1=O.O=C(O)C(F)(F)F | 105.2
Cc1cnn(CCC(=O)NS(=O)(=O)N2CCc3ccccc32)c1 | 5.056
O=C(NCCN1C(=O)CCC1=O)c1nc2ccccc2c(=O)[nH]1 | 1.599
CCc1nnsc1C(=O)N1CCCN(Cc2cnn(CC)c2)CC1 | -1.096
Cc1c(NC(=O)C(C)N(C)C)c(=O)n(-c2ccccc2)n1C (stereo unspecified) | 117.4
Cc1ccc2cnn(CCC(=O)NCc3c(C)nn(C)c3C)c2c1 | -12.76
Cc1cccc(C2(NC(=O)CCCn3cncn3)CCCC2)c1 | -10.46
CC(NC(N)=O)C(=O)NCc1ccnc(Oc2ccc(F)cc2)c1 (stereo unspecified) | -14.04
CC(CCS(C)(=O)=O)NC(=O)NCc1ccc2c(c1)CCC2 (stereo unspecified) | 5.194
CN(Cc1cccnc1)C1CC2(CCN(c3ncccn3)CC2)C1.O=C(O)C(F)(F)F.O=C(O)C(F)(F)F | 96.99
N[C@H]1CC[C@@H](NC(=O)c2ccc3nc(-c4ccc(F)cc4)cn3c2)CC1 | -22.5
COc1ccc(Br)c(C(=O)NCC2CCN(S(=O)(=O)C3CC3)CC2)c1 | -4.78
CC(C)CN1C(=O)CC[C@H]2CN(Cc3ncc[nH]3)CC[C@H]21 | -0.2124
Cl.Cl.c1c(CN2CCCCC2)nc2n1CCNC2 | 4.844
COCCn1cc2c(n1)C(CNC(=O)c1cc(C)[nH]c1C)OCC2 (stereo unspecified) | 94.61
O=C1CC(c2ncc(-c3ccc4c(c3)OCCO4)[nH]2)CN1C1CCCC1 (stereo unspecified) | 12.43
CNc1cc(C2CCCN2C(=O)c2ccc3oc(=O)n(C)c3c2)ccn1 (stereo unspecified) | -0.2257
O=C(O)C(F)(F)F.O=C(O)C(F)(F)F.c1cncc(COCC2CC[C@H]3[C@H](CCN3CC3CCOCC3)O2)c1 (stereo partly specified) | -3.08
CCC(CC)c1cc(C(=O)N2CCN(C(C)C(N)=O)CC2)on1 (stereo unspecified) | -12.57
CS(=O)(=O)N1CCc2ccc(=O)n(CC3CC3)c2CC1 | -5

Compound | Percent Effect [%]
Cl.c1cnc2c(c1)cc([C@@H]1CCCO1)n2CCN1CCCCC1 | 85.05
Cc1ccc(N2CC[C@H](OCC3CC3)[C@@H]2Cc2ccncc2)nn1 | 112.9
CCOC(=O)c1nc(COc2ccc(CC(N)=O)cc2)no1 | 100.5
Cc1ccc(NC2CCN(C(=O)COC3CCCC3)CC2)nn1 | 70.65
O=C(Cc1csc(N2CCNC2=O)n1)NCC1(c2ccccc2)CC1 | 8.123
CNC(=O)c1[nH]nc2ccc(I)cc12 | 8.904
Cc1csc(CN2CCC[C@]3(C[C@@H](OCC4CC4)CO3)C2)n1.O=C(O)C(F)(F)F | 105.3
Cc1nccnc1N1Cc2cnc(CC(C)C)nc2C1 | -0.1537
CC(=O)NC1CCCN(Cc2ccc(OCc3ccccn3)cc2)C1 (stereo unspecified) | -5.429
CCCn1nnnc1CSc1nccn1CC | -2.029
O=C(O)C1(Cc2ccc(F)cc2F)CCCN(Cc2ccccn2)C1 (stereo unspecified) | -12.03
Cc1cc(CCC(=O)NCc2ncc[nH]2)ccc1Br | 105.6
CNc1ncc(CN(C)C(=O)c2ccccc2C2CCNC2)cn1 (stereo unspecified) | -12.29
Cc1cnn(CC2CN(CCN3CCCC3=O)CCO2)c1 (stereo unspecified) | -2.569
Cc1ccc(CN2CCC3(CCCN(Cc4ccc(F)c(F)c4)C3)C2)o1 (stereo unspecified) | -5.305
Fc1cccc(CN2CCC(c3noc(-c4ccccn4)n3)CC2)c1F | 179
CC(C)N(C)Cc1noc2c1CN(C(=O)c1ccsc1)CC2 | 5.959
Cn1c(N)nnc1SCc1cc(Br)ccc1Cl | -1.725
Cn1cccc1C(O)CNS(=O)(=O)c1ccccc1F (stereo unspecified) | -11.88
CCCc1cc(C(=O)NC(c2ccccc2)c2n[nH]c(C)n2)[nH]n1 (stereo unspecified) | 3.333
CCn1cnnc1CNC(=O)C1CCCN(Cc2cccc(F)c2)C1 (stereo unspecified) | 3.888
CCCN(CCC)Cc1nnsc1Cl | -13.3
COCc1noc(-c2ccc(N3CCCCC3COC)nc2)n1 (stereo unspecified) | 2.136
CNC(=O)C1CCCCN1C(=O)c1cn(CCOC)c2ccccc12 (stereo unspecified) | -5.579
CC(=O)N1CCN(Cc2ccc(OCc3nccn3C)cc2)CC1 | 94.07
CCc1nc(C)c(-c2nccn2CC2CC(=O)N(CC)C2)[nH]1 (stereo unspecified) | -26.8

Compound | Percent Effect [%]
CN(C)c1ncc2c(O)nc(C3CCCNC3)cc2n1 (stereo unspecified) | 88.81
CN(C)C(=O)CO[C@@H]1CC[C@H]2[C@H]1OCCN2c1ncccn1.O=C(O)C(F)(F)F | -13.26
CCCN(CCO)C(=O)C1CCC(=O)N(Cc2ccc(Cl)cc2)C1 (stereo unspecified) | -2.566
O=C(c1ccc(=O)[nH]c1)N1CCCC2(C=Cc3ccccc3O2)CC1 (stereo unspecified) | -7.084
CNC(=O)CN1CCCC1c1ccccc1Br (stereo unspecified) | 2.059
CN(C)C(=O)CCC[S+]([O-])Cc1ccc(F)c(F)c1 (stereo unspecified) | -13.45
CN(Cc1nc2ccccc2n1C)CC1CCCN1c1cccnn1 (stereo unspecified) | -5.038
CCCN(CC1CC1)S(=O)(=O)c1ccc(NC(C)=O)cc1 | 9.5
CCOC1CCN(C(=O)NCCN(C)C(=O)OC(C)(C)C)CC1 | 7.411
CN(c1ncc(S(N)(=O)=O)s1)C1CCc2ccccc21 (stereo unspecified) | 0.8223
COCC(=O)N1CCC2(CC1)CC(N1CCOCC1)c1ccc(C)cc12 (stereo unspecified) | 6.475
CCN1CCN(c2ccc(F)cc2C(C)NCc2nc(C)no2)CC1 (stereo unspecified) | 5.378
CC(C)c1nc(C(=O)N2C[C@H]3CC[C@@H]2CN(C2CCOCC2)C3)cs1 | -6.079
Cc1cc(N2CCC(c3nnc(CN(C)C)n3C3CC3)CC2)ccn1 | 1.365
Cc1cc(C(=O)N2CCCCC2)ccc1NS(C)(=O)=O | -18.21
COc1ccccc1C(C)CC(=O)N1CCN(S(N)(=O)=O)CC1 (stereo unspecified) | 6.973
Cc1cc(C[S+]([O-])CC(=O)NCc2cccc(Cl)c2)no1 (stereo unspecified) | 98
COc1ccc2c(c1)OCC(CNC(=O)c1ccc(=O)n(C)c1)C2 (stereo unspecified) | 0.3526
Cc1cc(C)c(C(=O)N2CCN(c3ncccc3C#N)CC2)c(=O)[nH]1 | -2.204
CCCN(Cc1ccc(C(=O)NCC2COCCO2)c(=O)[nH]1)C1CC1 (stereo unspecified) | 2.285
Cc1n[nH]c(C)c1CC(=O)N1CC[C@@](C)(O)[C@@H](Cc2ccccc2)C1 | -1.869
CCCN1CCCN(C(=O)Nc2ccc3c(c2)OCO3)CC1 | -18.65
COCCN1C(=O)CO[C@H]2CN(S(=O)(=O)c3ccccc3)C[C@H]21 | 1.954

— ChEMBL document CHEMBL3988442, “University of Dundee, Small-Polar-MMV Screening Library” (2021)
